Data reported in PubChem BioAssay (NCI).
This is part of a sample that, as a whole, favours compounds with a hit. Of some 79,000 tested, about 15% had one in any assay. Unmarked numbers belong to inactive results. Active and inactive are the calls of the source. Cut-off read from the data, not from the text of the source: active = growth inhibition above about 70%; inactive = the rest.

Experiment: NCI Yeast Anticancer Drug Screen. Data for the wt2 strain (AID 169);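 note: 0% = growth of vehicle-treated yeast cultures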
Settings: S. cerevisiae wt2 strain growth inhibition, active compounds read high
Experimental: Growth inhibition of yeast strains with defined genetic alterations is measured as a screen for potential anti-cancer activity. Selected strains with alterations in DNA damage repair or cell cycle control were exposed to compounds and growth inhibition was measured relative to vehicle treated controls. The strain used in this assay is wt2

Row | SMILES | growth inhibition (at 1.2 µM) [%] | growth inhibition (at 3.7 µM) [%] | growth inhibition (at 11.0 µM) | growth inhibition (at 33.0 µM) | growth inhibition (at 100.0 µM)
1 | O=C1C=C(N2CCN(c3ccccn3)CC2)C(=O)c2c(O)ccc(O)c21 | 4 | 9 | 15% | 32% | 52%
2 | COc1cc(C2c3cc4c(cc3OC(OC(C)=O)C2C)OCO4)cc(OC)c1OC (stereo not given) | -2 | -5 | -6% | -13% | 66%
3 | CCC(C)NC1=NCC(C)S1 (stereo not given) | -20 | -21 | -28% | -26% | -22%
4 | CCCCOP(=O)(CCCP(=O)(OCCCC)OCCCC)OCCCC | -2 | -5 | -4% | 0% | 96% (active)
5 | Clc1ccc2c(c1)N(CCCN1CCCC13CCCCC3)c1ccccc1S2 | 1 | 2 | 0% | -2% | -2%
6 | CC(=O)OCC1OC2OC(=O)NC2C(OC(C)=O)C1OC(C)=O (stereo not given) | -3 | -3 | -3% | -4% | -1%
7 | CCOc1ccccc1N=Cc1c2ccccc2cc2ccccc12 | -4 | 34 | 96% (active) | 98% (active) | 97% (active)
8 | C[C@@](O)(/C=C/[C@H]1CC=CC(=O)O1)[C@@H](C[C@@H](O)\C=C/C=C\C=C\CO)OP(=O)(O)O | 4 | 19 | 20% | 39% | 88% (active)
